Pf Dd2 growth – blocks in vitro growth of P. falciparum Dd2. P. falciparum Dd2 growth, SYBR Green, 72 h. hit rate 4.3% among 120,000. Potency, µM (series often up to 28.9 µM), for inactives: at the top dose activity, negative = inhibition, most hits filed as inhibitors; active = well fitted inhibition curve with a large enough effect;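 note: plate controls were DMSO vehicle for no effect and reference drug for full effect; nearly all actives have a fitted effect of over 65% in size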
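Readout: SYBR Green fluorescence, 485 nm excitation, 535 nm emission, after ~16 h lysis at 37C. Before that, Dd2-infected red cells (2.5% hematocrit) grew 72 h with compound, 29 uM top final concentration.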
Active calls of the source: *; i = inactive; [ ] = remark or other dose. Many of the other results were omitted from the sample, so hits are more common in it than they were. Potency is the fitted concentration of half-maximal effect.

SMILES | Pf Dd2 growth
CN(C(=O)Cc1ccc(F)cc1)C1CCCc2ccccc21 (configuration not stated) | 16µM*
CC(=O)N1CCOc2cc(S(=O)(=O)Nc3cccc(C(F)(F)F)c3)c(Cl)cc21 | 13µM*
Cn1cc(CC(=O)N2CCCc3ncc(C(=O)NCCN4CCCC4)cc32)c2ccccc21 | i
CCc1nc(-c2c3n(c(=O)n(CC(=O)NCc4ccc(F)cc4)c2=O)CCCCC3)no1 | i
CC(=O)N1CCC2(CC1)SCC(=O)N2c1ccc(F)cc1 | -21%
O=C(O)c1cncc(-c2cccc(CN3CCOCC3)c2)n1 | -16%
COc1cccc(C(=O)N2CCC3(CC2)CC(OC)CCO3)c1 (configuration not stated) | -16%
CC(C)CCN1C(=O)CC[C@]2(C(=O)N3CCN(c4ccc(F)cc4)CC3)CCCC[C@@H]12 | 10µM*
OCc1ccc(CN2C[C@H](O)C[C@H]2c2nc(Cc3ccc(F)cc3Cl)no2)o1 | -4%[44.1 µM]
COCC[C@]1(O)CCN(C(=O)COc2ccc3c(c2)OCO3)C[C@H]1C | -8%
CSc1ccc(-c2nc3c([nH]2)CC(C)(C)CNC3=O)cc1 | -26%
Cc1cc(C)nc(-n2nc(C)c3c2N(C)C(=O)CC3c2ccc(Cl)cc2)n1 (configuration not stated) | 11%
O=C(CCC[C@@H]1[C@H]2CCCN3CCC[C@@H](CN1C(=O)c1cccnc1)[C@@H]23)NCCCN1CCCC1 | i
COc1ccc(Nc2cc(C)nc3c(C)c(C)ccc23)cc1 | -15%
Cc1nc(-c2c3n(c(=O)n(CC(=O)Nc4ccc5c(c4)OCO5)c2=O)CCCCC3)no1 | -11%
OCCn1nc(-c2ccncc2)nc1CC12CC3CC(CC(O)(C3)C1)C2 | 2%
COc1ccc(CN2CCCC3(CC(Cc4ccccc4)=NO3)C2)cc1 (configuration not stated) | -6%
CC(=O)c1ccc(N2C(=O)N(CC(=O)c3ccc(C)cc3)c3ccccc3S2(=O)=O)cc1 | -21%
CCCSC1=NC2(CCN(C(=O)NC3CCCCC3)CC2)N=C1c1ccc(Cl)cc1 | 7%
COCCN1CCNc2cc(Nc3cccc(OC)c3)ncc2C1 | i
COc1ccccc1C1C=C(c2ccc(F)cc2)Nc2nc(-c3ccc(Cl)cc3)nn21 (configuration not stated) | 11µM*
CC(C)(C(=O)N1Cc2cnn(Cc3ccc(F)cc3)c2C1)c1ccccc1 | -13%
Cc1cc(=O)oc2cc(OCC(=O)Nc3ccc(O)c(C(=O)O)c3)ccc12 | 5%
CCOc1ccc(CCNC(=O)c2cn(-c3cccc(OC)c3)c(=O)c3ccccc23)cc1 | -23%
Cc1cccc(NC(=O)Cn2nc3n(c2=O)CCCCC3)c1C | 254%
SMILES | Pf Dd2 growth
COc1ccccc1-c1ccnc(N[C@H]2CO[C@H]3[C@@H]2OC[C@@H]3NS(C)(=O)=O)n1 | 14µM*
O=C(CC1=CCCCC1)N1CCC2(CC1)CN(c1ccncn1)CC2CO (configuration not stated) | i
COc1ccc(NCc2cccn2-c2nnc(N3CCC(C)CC3)s2)c(OC)c1 | 11µM*
O=C(c1ccc(C(F)(F)F)cc1)N1CCC2(CC1)Cc1ccccc1NC2=O | -5%
O=C(CO[C@H]1CN(Cc2ccc(C(=O)O)cc2)C[C@H]1F)Nc1ccccc1O | -3%[44.1 µM]
O=C(c1cn[nH]c1)N1C[C@@H](COCC2CC2)[C@H](c2ccncc2)C1 | 11%
COc1ccc(Nc2nnc(-n3nc(C)cc3C)c3ccccc23)cc1 | -14%
COc1cccc(Nc2cc(C)nc3nc(-c4ccc(Cl)cc4)nn23)c1 | 16%
CCCNC(=O)NCC1(COc2ccc(S(C)(=O)=O)cc2)C[C@@H](O)[C@@H](O)C1 (some centres not stated) | 6%[44.1 µM]
COc1cc(NC(=O)CC2CCOCC2)cc(OC)c1 | 8%
CCN1CCC(N2CC(Oc3cccc(C(=O)NCC4CC4)c3)C2)CC1 | 5%
CCOCc1nc(C2CCCN(C(=O)c3ccc(C)c(F)c3)C2)no1 (configuration not stated) | 120%
CC(=O)Nc1cccc(-c2cnc3n[nH]c(-c4ccc(F)cc4C)c3n2)c1 | -12%[44.1 µM]
Cc1csc(NC(=O)[C@@H]2C[C@@H](c3ccc(F)cc3)N([S+](=O)([O-])c3ccccc3)C2)n1 | i
CCc1noc(-c2cccn3c(CNC(=O)c4cccnc4)nnc23)n1 | i
O=C(CCC1CCCC1)N1CCC2(CC1)CC(N(Cc1ccccc1)C1CC1)CCO2 (configuration not stated) | 13µM*
COc1ccc(-n2nc(C(=O)N3CCN(c4ccccc4OC)CC3)c3c4ccccc4n(C)c3c2=O)cc1 | 73%
Cc1ccc(C)c(N2CCN(C(=O)c3cnn(-c4ccccc4Cl)c3C3CCN(C(=O)OC(C)(C)C)CC3)CC2)c1 | 3.5µM*
COc1ccc(-n2nc(C3CCN(Cc4cccc5ccccc45)CC3)[nH]c2=O)cc1 | i
COc1ccc(-c2cc(N3CCCC(NC(=O)c4cc(Cl)ccc4F)C3)n[nH]2)cc1 (configuration not stated) | i
CSc1ccc(C2c3[nH]c4ccccc4c3CCN2C(=O)CCc2ccccc2)cc1 (configuration not stated) | -20%
CCS(=O)(=O)N(C1CC1)C1CCOC2(CCN(C(=O)c3cccc(F)c3)CC2)C1 (configuration not stated) | -18%
CC(C)(C)c1coc([C@@H]2COCCN2Cc2cnc3ccccc3c2)n1 | -13%[44.1 µM]
CCOC(=O)c1ccc2nc(C)cc(Nc3cccc(C(=O)O)c3)c2c1 | 1%
Cc1ccc(C2CCN(C(=O)c3cnn(-c4cccc(Cl)c4)c3C3CCN(C(=O)OC(C)(C)C)CC3)C2)cc1 (configuration not stated) | 4.5µM*
SMILES | Pf Dd2 growth
CCN1CCN(c2cc(C)c3cc(NC(=O)c4ccc(OC)c(OC)c4)ccc3n2)CC1 | 2.8µM*
COc1cc(CCC(=O)N(C)C2CCc3nn(CC4CC4)c(=O)n3CC2)on1 (configuration not stated) | i
COc1ccccc1NC(=O)c1sc2nc3c(cc2c1N)CCCCCC3 | i
COCC(=O)Nc1ccc(-c2noc([C@@H]3CCCN3Cc3ccc(S(C)(=O)=O)cc3)n2)cn1 | -26%
COc1ccc(-c2cc(C(=O)Oc3cccc(C)c3)c3cc(C)ccc3n2)cc1 | 43%
Cc1ccc(C(=O)N2CCC(CCC(=O)NC3CCCCCC3)CC2)cc1 | -5%
O=C([C@H]1C[C@@H](F)CN1S(=O)(=O)Cc1ccc(Cl)cc1)N1CCOCC1 | i
O=C(c1cnccn1)N1C[C@@H]2OCC(=O)N(c3ccccc3)[C@@H]2C1 | -4%[44.1 µM]
CCC(=O)N1CCc2cc(Br)cc(S(=O)(=O)CCC(=O)N3CCN(c4cc(C)ccc4C)CC3)c21 | -9%
COc1ccccc1OCCNC(=O)C1CCCN(Cc2ccncc2)CCC(=O)NCC1 (configuration not stated) | 2%
Cc1cc(C)cc(NC(=O)Cn2c(-c3cccc(Cl)c3)nc(C)c(CCO)c2=O)c1 | 10µM*
COC1CCN(C(=O)c2cnc3c(c2)N(C(=O)CCc2ccccc2)CCC3)CC1 | -23%[44.1 µM]
CC(=O)N1CCN([C@H]2[C@@H]3OC[C@@H](O3)[C@@H](NCc3ccco3)[C@@H]2O)CC1 | -9%[44.1 µM]

Assay outcomes (PubChem)
